Assay outcomes from PubChem.
PLK1 PBD inh: inhibitors of human PLK1 polo-box domain binding. AID 720504. P53350. Plk1 PBD binding of FITC phosphopeptide, fluorescence polarization. 2.8% of 360,000 active. Potency, µM, without a hit: max response, negative = inhibition, most hits filed as inhibitors; further: series mostly up to about 57 µM; on the % scale 0 is the no-effect control and ±100 the full control effect; nearly all actives have a fitted effect of over 65% in size
Target sequence (P53350 whole entry, looked up, the tested form may be a part): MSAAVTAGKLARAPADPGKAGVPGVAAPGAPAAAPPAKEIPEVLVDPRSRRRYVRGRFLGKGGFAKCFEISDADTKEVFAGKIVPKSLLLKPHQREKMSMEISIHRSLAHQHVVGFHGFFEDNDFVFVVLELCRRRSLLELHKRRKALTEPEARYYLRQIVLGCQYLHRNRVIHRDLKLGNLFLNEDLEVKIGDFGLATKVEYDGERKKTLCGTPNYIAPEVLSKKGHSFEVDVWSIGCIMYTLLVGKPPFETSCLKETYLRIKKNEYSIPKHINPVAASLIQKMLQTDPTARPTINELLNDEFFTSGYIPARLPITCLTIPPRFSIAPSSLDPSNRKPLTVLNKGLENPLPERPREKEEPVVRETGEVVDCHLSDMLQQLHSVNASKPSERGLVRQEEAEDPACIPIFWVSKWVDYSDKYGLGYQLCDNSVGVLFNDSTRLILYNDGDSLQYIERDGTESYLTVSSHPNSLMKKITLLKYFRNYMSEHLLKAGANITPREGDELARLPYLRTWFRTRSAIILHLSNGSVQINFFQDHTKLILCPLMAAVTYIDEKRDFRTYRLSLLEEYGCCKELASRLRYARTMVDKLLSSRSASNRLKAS
Sfp PPTase inh: Sfp phosphopantetheinyl transferase inhibition; Potency, µM, inactives show largest response in the series, negative = inhibition, most hits filed as inhibitors; Biochemical Sfp PPTase activity, qHTS; 3.5% of 310,000 active; Q9F4F7;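 further: the enzyme is Sfp with the accession as filed and its product quenches rhodamine fluorescence; 0% = enzyme reaction without inhibitor and -100% = no enzyme wells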
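Compounds were incubated with enzyme (final 15 nM) for 15 min at room temperature before substrate addition started the reaction. Fluorescence at 525 nm excitation, 598 nm emission was recorded immediately and after 30 minutes.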
BAZ2B block: blocks human BAZ2B | AlphaScreen BAZ2B-H3K14Ac peptide displacement | 4.4% of 360,000 active | Potency, µM (top dose mostly 114 µM), for the others: at the highest dose activity change, negative = inhibition, most hits filed as inhibitors; further: on the % scale 0 is the no-effect control and ±100 the full control effect; nearly all actives have a fitted effect of over 60% in size
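AlphaScreen luminescence quantifies BAZ2B engagement of H3K14Ac peptide; the protein and biotinylated peptide are both at 50 nM final, buffer PBS pH 7.4 with 0.01% Tween-20, all steps at room temperature.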
JMJD2A Tudor: inhibitors of human JMJD2A Tudor domain; O75164; AlphaScreen JMJD2A-Tudor / H3K4me3 peptide binding; Potency, µM (top dose mostly 114 µM), inactives show at the highest dose activity change, negative = inhibition, hits mostly inhibitors; 4.4% of 390,000 active; AID 504339; further: on the % scale 0 is the no-effect control and ±100 the full control effect; nearly all actives have a fitted effect of over 50% in size
HP1b chromo inh: HP1-beta chromodomain-methylated histone interaction inhibition; P83916; AlphaScreen HP1-beta / biotin-H3K9me3 peptide binding; AID 540317; Potency, µM (series often up to 114 µM), for inactives: top-dose activity change, negative = inhibition, usual class: inhibitors; 0.56% of 390,000 active; further: nearly all actives have a fitted effect of over 70% in size
Target sequence (P83916 whole entry, looked up): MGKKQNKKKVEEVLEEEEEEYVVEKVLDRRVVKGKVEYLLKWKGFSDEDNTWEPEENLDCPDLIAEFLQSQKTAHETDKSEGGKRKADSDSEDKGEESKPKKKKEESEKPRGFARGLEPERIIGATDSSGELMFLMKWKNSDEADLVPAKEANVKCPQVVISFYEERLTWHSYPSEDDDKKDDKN
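AlphaScreen: HP1-beta (50 nM) preformed 30 min with biotin-H3(1-18)K9me3 peptide (50 nM) in PBS pH 7.4, 0.01% Tween-20. Compound added for 30 min at RT, then streptavidin donor/nickel chelate acceptor beads (10 ug/mL) for 30 min.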
G9a inh: inhibitors of human histone lysine methyltransferase G9a. Potency, µM (highest dose often 102 µM), inactives show at the top dose activity, negative = inhibition, most hits filed as inhibitors. Q96KQ7. AID 504332. G9a H3K9 monomethylation, AlphaScreen, 2 h. 8.8% of 350,000 active; further: on the % scale 0 is the no-effect control and ±100 the full control effect; nearly all actives have a fitted effect of over 75% in size
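Methyltransferase reactions run at room temperature for 2 h (20 nM enzyme, 500 nM biotin-H3K9 peptide, 20 uM SAM) after a 15 min compound preincubation; product detected by AlphaScreen beads and anti-H3K9me1 antibody.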
Active calls of the source: *; ? = inconclusive; . = no result given; [ ] = another dose, or the depositor's remark. Rows were chosen to be rich in hits. Some 12% of all compounds tested hit in one or more screens of this group. The call rests on the fitted dose curve; in most records, active means well fitted curve in the direction sought with a large enough effect; inconclusive means small, poorly fitted or top-dose-only effect, or another doubt; inactive means no such curve, though single readings can be large; an effect the other way counts as inactive or inconclusive. Potency means the concentration at half of the fitted maximal effect.

SMILES | PLK1 PBD inh | Sfp PPTase inh | BAZ2B block | JMJD2A Tudor | HP1b chromo inh | G9a inh
O=c1cc(O)c2c(=O)n(C3CCCCC3)c3ccccc3c2o1 | -3.4% | -5.5% | ? | -30.6% | 30.0% | ?
COc1ccc2c(Sc3ccccc3)c(C(=O)NCc3cc(Br)ccc3OC)[nH]c2c1 | . | . | -9.3% | -11.9% | 16.8% | -38.6%[59 µM]
O=C(NC(=S)Nc1cccc2cc(O)ccc12)c1ccccc1Br | -3.1% | 2.8% | ? | ? | -12.3% | 31.6µM*
Cc1cc(N2CCN(c3ccccc3)CC2)nc(-c2ccccc2O)n1 | -12.1% | -4.3% | 13.6% | -6.9%[57.1 µM] | 69.2% | -44.8%
CCCc1ccc(S(=O)(=O)N2CCN(C(C)C(=O)NCc3ccccc3)CC2)cc1 (centres undefined) | -6.6% | . | 7.2% | -24.1% | 13.5% | 56.2µM*
CCOC(=O)N1CCC(N(CCN(C)C)C(=S)Nc2cc(Cl)cc(Cl)c2)CC1 | -8.2% | -23.6% | 79.4µM* | -6.3% | 31.5% | ?
COC(=O)[C@@]1(C(C)C)N=C(c2cc(OC)c(OC)c(OC)c2)[C@]2(O1)C(=O)N(C)c1ccc(Br)cc12 | -0.5% | . | . | . | . | .
O=C(O)COc1ccccc1/C=C1\SC(=Nc2ccc(F)cc2)N(c2ccc(F)cc2)C1=O | ? | ? | 79.4µM* | -31.0% | 32.5% | ?
CCOC(=O)c1cnc(-n2nc(C)cc2C)nc1NC | -4.6% | ? | 3.0% | -34.3% | 15.4% | 44.7µM*
CCN1CCN(CC(O)COC(c2ccccc2)c2ccccc2C)CC1 (centres undefined) | -9.3% | ? | 22.4µM* | 5.62µM* | ? | 3.16µM*
COc1ccc(C(=O)N/C(=C/c2ccccc2F)C(=O)NCCN2CCOCC2)cc1OC | 21.2µM* | 14.3% | -31.2% | -10.3% | 6.5% | 52.7%
COC(=O)c1c(NC(=O)CCCOc2ccc(C)cc2)sc2c1CCCC2 | . | . | 4.8% | 29.4% | 39.3% | 14.1µM*
CC(C=NNc1ccc([N+](=O)[O-])cn1)=Cc1ccccc1 | -12.3% | . | . | -23.4% | 5.0%[57 µM] | .
Cn1c(SCC(=O)Nc2ccc(N3CCOCC3)cc2)nnc1-c1ccco1 | -11.0% | 12.6% | -22.7% | -20.7% | -15.0% | 0.9%
COCCCNC(=O)c1cc2cc(Br)ccc2oc1=O | -6.8% | 13.8% | -16.4% | -11.5% | 27.0% | -9.3%
CCSC1=NC2(CCCCC2)Nc2sc3c(c21)CCCC3 | 13.4µM* | 39.8µM* | ? | 22.4µM* | ? | 4.47µM*
O=C(CSc1ncnc2nc[nH]c12)c1ccc([N+](=O)[O-])cc1 | -13.5% | 44.7µM* | 79.4µM* | -31.7% | 15.3% | .
COc1ccc2nc(NNC(=O)C3COc4ccccc4O3)sc2c1 (centres undefined) | 0.2% | 79.4µM* | 6.8% | -22.2% | 42.0% | ?
CN(Cc1ccccc1)C(=S)NC(=O)c1cccs1 | -11.9% | 21.8% | ? | -33.1% | 12.8% | 39.8µM*
COc1cc(CN(C(=O)c2ccccc2F)C2CCS(=O)(=O)C2)cc(OC)c1OC (centres undefined) | . | . | -0.5% | -17.7% | 4.9% | 14.2%[59 µM]
COc1ccc(NC2=C(C(C)=O)C(c3ccc(N(C)C)cc3)C(C(C)=O)C(C)(O)C2)cc1 (centres undefined) | 8.0% | -2.3% | -2.9% | -23.2% | 2.1% | 20µM*
Nc1cc(N)nc(SCC(=O)Nc2ccccc2)n1 | -1.7% | 4.1% | 10.5% | 3.2% | 46.8% | 6.7%[59 µM]
CN(C)S(=O)(=O)c1cccc(NC(=O)c2cccc(N3C(=O)CCC3=O)c2)c1 | -4.4% | . | 8.6% | 6.1% | 29.0% | ?
C=CCn1c(-c2csc(-c3ccccc3)n2)n[nH]c1=S | -23.1% | -25.0% | 1.3% | -18.4% | 33.7% | 1.78µM*
Cn1c(=O)[nH]c(=O)c2c1nc([N+](=O)[O-])n2Cc1ccccc1 | 2.38µM* | -15.1% | 3.0% | -15.7% | 30.2% | -6.9%
SMILES | PLK1 PBD inh | Sfp PPTase inh | BAZ2B block | JMJD2A Tudor | HP1b chromo inh | G9a inh
N#CCCN(CC#Cc1ccccc1)OCc1ccccc1 | . | 3.6% | . | . | . | .
Cc1ccc(O)c(CNn2cnnc2)c1 | -3.7% | -2.2% | -4.3% | -6.7% | 26.5% | 26.1%[59 µM]
CN(/C=C1/C(=O)CNC1=O)CCO | 16.8µM* | 3.4% | 16.0% | -9.8%[11.4 µM] | -11.0% | ?
CCN(CC)CCNCc1ccc(Br)cc1OCC(=O)NCc1ccccc1 | -8.1% | 19.7% | -38.1% | -24.7% | 8.1%[57 µM] | 50.1µM*
COc1ccccc1CNCCS(=O)(=O)NN1CCOCC1 | 10.6µM* | . | . | -0.7% | 45.2% | .
Cc1[nH]c2ccccc2c1C1(O)C(=O)N(Cc2ccccc2)c2ccc(Br)cc21 (centres undefined) | . | . | ? | ? | -15.4% | ?
CC(C)n1cc(/C=N/NC(=O)COc2cccc3cccnc23)c2ccccc21 | -10.8% | ? | 8.7% | -30.0% | 28.6% | 44.7µM*
Cc1[nH]n2c(=O)cc(C(C)C)nc2c1-c1ccccc1 | 0.9% | 10.4% | -0.4% | -17.4% | 15.4% | 0.0%
CC(C)c1ccccc1NC(=S)N1CCN(Cc2ccc3c(c2)OCO3)CC1 | -3.0% | -0.3% | ? | -24.0% | 10.2% | -34.8%
CC(C)C[C@@H](CC(=O)N[C@H](CC(=O)N[C@@H]1CCNC[C@H]1C(=O)N[C@H](CC(=O)N[C@@H](CCC(=O)O)CC(=O)O)CC(C)C)C(C)C)NC(=O)[C@@H]1CNCC[C@H]1N | . | -10.6% | . | . | . | .
CN1CCN(C2=Nc3cc(F)ccc3Cc3ccccc32)CC1 | . | -6.4% | -16.5% | . | . | -6.2%[12.7 µM]
N#CC1=C(N)Oc2cc(O)ccc2C1c1ccccc1 (centres undefined) | -4.5% | 4.1% | -24.0% | -18.7% | 14.4% | 0.2%[12.7 µM]
COc1cc(-c2noc(C)c2C(=O)NCCc2cccs2)cc(OC)c1OC | -2.3% | . | . | -7.2% | 45.9% | .
C=CCn1c(-c2cc(Cl)ccc2OC)n[nH]c1=S | -15.2% | 0.5% | 1.2% | 7.94µM* | 7.9% | 1.58µM*
CC(=O)Nc1ccc(C2C(C)CCC3C(=O)N4C(CCC(C)[C@@H]4c4ccc(NC(C)=O)cc4)C(=O)N32)cc1 (some centres undefined) | . | 5.7% | . | . | . | .
CCOC(=O)C1CCCN(Cc2cn3c(-c4ccc(Br)cc4)nnc3s2)C1 (centres undefined) | . | . | 3.1% | 0.3% | 29.7%[57 µM] | -12.9%[59 µM]
CCOC(=O)C1=C(C)NC2(O)c3ccccc3C(=O)C12O (centres undefined) | ? | 79.4µM* | ? | ? | 0.7% | -32.6%[59 µM]
